According to PubChem BioAssay (NCATS):
Results filed as inconclusive are left out. Calls of active or inactive are those of the source. Calls come from the whole dose curve; as a rule, active = well fitted cell-killing curve with a large enough effect; inconclusive = small, poorly fitted or top-dose-only effect, or effect the other way; inactive = no such curve, though single readings can be large or run the other way.

Test: Quantitative High-Throughput drug screen in 47 multiple myeloma cell lines against the NCATS MIPE library collection: OCIMY1_PLB cell viability assay (AID 1918979); note: nearly all actives have a fitted effect of over 35% in size
Details: OCI-MY1 myeloma viability, CellTiter-Glo ATP, 48 h; series mostly up to 45.8 µM; viability: at the top concentration
Excerpt: PI: Beverly A. Mock Ph.D.
Laboratory of Cancer Biology and Genetics,
Center for Cancer Research, National Cancer Institute,
National Institute of Health, Bethesda, Maryland
Drug resistance and disease progression are common in multiple myeloma (MM) patients, underscoring the need for new therapeutic combinations. […] We hypothesized that effective combinations would reduce MYC expression and enhance p16 activity. […] These preclinical data identify potentially useful drug combinations for evaluation in drug-resistant MM and reveal potential mechanisms of combined drug sensitivity.
Described herein is the primary MIPE qHTS used to cherrypick compounds. Validated compounds were then further tested for potential synergistic activiy.
[1] Peat TJ, Gaikwad SM, Dubois W, Gyabaah-Kessie N, Zhang S, Gorjifard S, Phyo Z, Andres M, Hughitt VK, Simpson RM, Miller MA, Girvin AT, Taylor A, Williams D, D'Antonio N, Zhang Y, Rajagopalan A, Flietner E, Wilson K, Zhang X, Shinn P, Klumpp-Thomas C, McKnight C, Itkin Z, Chen L, Kazandijian D, Zhang J, Michalowski AM, Simmons JK, Keats J, Thomas CJ, Mock BA. Drug combinations identified by high-throughput screening promote cell cycle transition and upregulate Smad pathways in myeloma. Cancer Lett. 2023 Aug 1;568:216284. doi: 10.1016/j.canlet.2023.216284. Epub 2023 Jun 24. PMID: 37356470; PMCID: PMC10408729.
SEQUENCE No. (e.g., 1, 2, 3, etc.); […] (e.g., Cells, Incubation, Reagent, etc.); VALUE and DESCRIPTION.
1; Cells; 5 uL; white, solid bottom 1536-well Greiner assay plate.
2; Compounds; 23 nL; Kalypsis pin tool (Wako USA) equipped with a 1536-well pin head to transfer to the assay plates.
3; Incubation; 48 hours; 37C incubation.
4; Reagent;5uL; CellTiter Glo (Promega).
5; Detector; 425V; Luminescence; Viewlux PerkinElmer.
NOTES (numbers refer to Sequence numbers above)
1. The cell-based screening methods employed in this study were like those previously published. Briefly, the corresponding myeloma cell lines were screened in 1,536-well plates with 500 cells, 5-uL per well for inhibition of cell viability (assessed by measuring ATP levels with CellTiterGlo).
2. NCATS MIPE 4.0 library of approved and investigational drugs were added using the Kalypsis pin tool. Wells treated with DMSO only for 100% viability and media only for 0% viability were used as controls.
3. The assay plates were covered and incubated for 48 hours in a 37C, 5% CO2 incubator with controlled humidity.
4. After 48 hours, CellTilter-GloTM luminescent substrate mix (Promega) reagent was added to the assay plate and plates we incubated for 5 min at room temperature.
5. Signal was measured as median relative luminescence units on a ViewLux (PerkinElmer) multiplate reader.
[1] Heske CM, Davis MI, Baumgart JT, Wilson K, Gormally MV, Chen L, Zhang X, Ceribelli M, Duveau DY, Guha R, Ferrer M, Arnaldez FI, Ji J, Tran HL, Zhang Y, Mendoza A, Helman LJ, Thomas CJ. Matrix Screen Identifies Synergistic Combination of PARP Inhibitors and Nicotinamide Phosphoribosyltransferase (NAMPT) Inhibitors in Ewing Sarcoma. Clin Cancer Res. 2017 Dec 1;23(23):7301-7311. doi: 10.1158/1078-0432.CCR-17-1121. Epub 2017 Sep 12. PMID: 28899971; PMCID: PMC6636827.
Potency is the fitted concentration of half-maximal effect.

SMILES | Potency | viability
CNCCCC12CCC(c3ccccc31)c1ccccc12 | 20.9 µM (active) | –
CN(CCOc1ccc(NS(C)(=O)=O)cc1)CCc1ccc(NS(C)(=O)=O)cc1 | – | 121% (inactive)
NC(CO)C(=O)NNCc1ccc(O)c(O)c1O (stereo not given) | 26.4 µM (active) | –
CC(C(=O)O)c1cccc(C(=O)c2ccccc2)c1 (stereo not given) | – | 101% (inactive)
Nc1nc2c(ncn2COC(CO)CO)c(=O)[nH]1 | 18.7 µM (active) | –
CCc1cccc2c3c([nH]c12)C(CC)(CC(=O)O)OCC3 (stereo not given) | – | 108% (inactive)
Cc1cn([C@H]2C=C[C@@H](CO)O2)c(=O)[nH]c1=O | – | 108% [at 92.2 µM] (inactive)
CN1C(C(=O)Nc2ccccn2)=C(O)c2ccccc2S1(=O)=O | – | 133% (inactive)
CN1CCN(C2=Nc3cc(Cl)ccc3Nc3ccccc32)CC1 | – | 93.6% (inactive)
C[C@](N)(Cc1ccc(O)c(O)c1)C(=O)O | 16.6 µM (active) | –
Clc1ccc2nsnc2c1NC1=NCCN1 | – | 115% (inactive)
CCOC(=O)C(C)(C)Oc1ccc(Cl)cc1 | – | 130% (inactive)
CN1CCN2c3ccccc3Cc3ccccc3C2C1 (stereo not given) | 16.6 µM (active) | –
CCOC(=O)Nc1ccc(NCc2ccc(F)cc2)nc1N | – | 128% (inactive)
CCOC(=O)c1ncn2c1CN(C)C(=O)c1cc(F)ccc1-2 | – | 98.7% (inactive)
CC1(C)O[C@H]2CC(=O)OC[C@]23[C@H]2CC[C@@]4(C)[C@H](c5ccoc5)OC(=O)[C@H]5O[C@]54[C@]2(C)C(=O)C[C@@H]13 | – | 118% (inactive)
CCC1(C)CC(=O)NC1=O (stereo not given) | – | 111% (inactive)
COc1ccc2c(c1)c(CC(=O)O)c(C)n2C(=O)c1ccc(Cl)cc1 | – | 107% (inactive)
Nc1c2c(nc3ccccc13)CCCC2 | – | 98% (inactive)
Cc1ccc(C(=O)Nc2ccc(S(=O)(=O)O)c3cc(S(=O)(=O)O)cc(S(=O)(=O)O)c23)cc1NC(=O)c1cccc(NC(=O)Nc2cccc(C(=O)Nc3cc(C(=O)Nc4ccc(S(=O)(=O)O)c5cc(S(=O)(=O)O)cc(S(=O)(=O)O)c45)ccc3C)c2)c1 | – | 110% (inactive)

SMILES | Potency | viability
CC1COc2c(N3CCN(C)CC3)c(F)cc3c(=O)c(C(=O)O)cn1c23 (stereo not given) | – | 104% (inactive)
NC(=O)NO | 0.662 µM (active) | –
O=C1c2c(O)ccc(O)c2C(=O)c2c(NCCNCCO)ccc(NCCNCCO)c21 | 13.2 µM (active) | –
CCC1(c2ccccc2)C(=O)NCNC1=O | – | 111% (inactive)
NC(=O)OCC(COC(N)=O)c1ccccc1 | – | 108% (inactive)
CC#C[C@]1(O)CC[C@H]2[C@@H]3CCC4=CC(=O)CCC4=C3[C@@H](c3ccc(N(C)C)cc3)C[C@@]21C | 3.72 µM (active) | –
COc1ccccc1N1CCN(CC(O)COc2cccc3ccccc23)CC1 (stereo not given) | – | 97.6% (inactive)
N[C@@H](Cc1c[nH]c2ccc(O)cc12)C(=O)O | – | 116% (inactive)
Cc1cc(C(C)(C)C)c(O)c(C)c1CC1=NCCN1 | – | 112% (inactive)
CN(C)c1nc(N(C)C)nc(N(C)C)n1 | – | 123% (inactive)
CC(C)Cc1ccc(C(C)C(=O)O)cc1 (stereo not given) | – | 129% [at 23.2 µM] (inactive)
CS(=O)(=O)Nc1ccc([N+](=O)[O-])cc1Oc1ccccc1 | – | 97.5% (inactive)
CC(C)(Oc1ccc(C2CC2(Cl)Cl)cc1)C(=O)O (stereo not given) | – | 114% [at 92.2 µM] (inactive)
NCCCCCC(=O)O | – | 123% (inactive)
COc1ccc(C2CNC(=O)C2)cc1OC1CCCC1 (stereo not given) | – | 108% (inactive)
CCCCc1oc2ccccc2c1C(=O)c1cc(I)c(OCCN(CC)CC)c(I)c1 | 26.4 µM (active) | –
Cc1ccc(-c2cc(C(F)(F)F)nn2-c2ccc(S(N)(=O)=O)cc2)cc1 | – | 103% (inactive)
C[C@@H]1CC(=O)NN=C1c1ccc(NN=C(C#N)C#N)cc1 | 23.5 µM (active) | –
O=C(Nc1ccc([N+](=O)[O-])cc1Cl)c1cc(Cl)ccc1O | 2.96 µM (active) | –
CC[C@@]1(O)C(=O)OCc2c1cc1n(c2=O)Cc2cc3c(CN(C)C)c(O)ccc3nc2-1 | 13.2 µM (active) | –
